Unmarked numbers belong to inactive results.
Columns and labels:
Assay in all cases: log2 ratio of Biotin-Ahx-Ub-VS probe labelling (fragment/DMSO); higher = less target engagement (more negative = stronger competition), active = hit call of the paper (q ≤ 0.05, log2 ratio ≤ -1)
Settings in all cases: compound concentration: 200 uM; treatment time: 3 h
USP42 = molecular target: T1, USP42 (UniProt Q9H9J4)
T1 sequence (whole entry): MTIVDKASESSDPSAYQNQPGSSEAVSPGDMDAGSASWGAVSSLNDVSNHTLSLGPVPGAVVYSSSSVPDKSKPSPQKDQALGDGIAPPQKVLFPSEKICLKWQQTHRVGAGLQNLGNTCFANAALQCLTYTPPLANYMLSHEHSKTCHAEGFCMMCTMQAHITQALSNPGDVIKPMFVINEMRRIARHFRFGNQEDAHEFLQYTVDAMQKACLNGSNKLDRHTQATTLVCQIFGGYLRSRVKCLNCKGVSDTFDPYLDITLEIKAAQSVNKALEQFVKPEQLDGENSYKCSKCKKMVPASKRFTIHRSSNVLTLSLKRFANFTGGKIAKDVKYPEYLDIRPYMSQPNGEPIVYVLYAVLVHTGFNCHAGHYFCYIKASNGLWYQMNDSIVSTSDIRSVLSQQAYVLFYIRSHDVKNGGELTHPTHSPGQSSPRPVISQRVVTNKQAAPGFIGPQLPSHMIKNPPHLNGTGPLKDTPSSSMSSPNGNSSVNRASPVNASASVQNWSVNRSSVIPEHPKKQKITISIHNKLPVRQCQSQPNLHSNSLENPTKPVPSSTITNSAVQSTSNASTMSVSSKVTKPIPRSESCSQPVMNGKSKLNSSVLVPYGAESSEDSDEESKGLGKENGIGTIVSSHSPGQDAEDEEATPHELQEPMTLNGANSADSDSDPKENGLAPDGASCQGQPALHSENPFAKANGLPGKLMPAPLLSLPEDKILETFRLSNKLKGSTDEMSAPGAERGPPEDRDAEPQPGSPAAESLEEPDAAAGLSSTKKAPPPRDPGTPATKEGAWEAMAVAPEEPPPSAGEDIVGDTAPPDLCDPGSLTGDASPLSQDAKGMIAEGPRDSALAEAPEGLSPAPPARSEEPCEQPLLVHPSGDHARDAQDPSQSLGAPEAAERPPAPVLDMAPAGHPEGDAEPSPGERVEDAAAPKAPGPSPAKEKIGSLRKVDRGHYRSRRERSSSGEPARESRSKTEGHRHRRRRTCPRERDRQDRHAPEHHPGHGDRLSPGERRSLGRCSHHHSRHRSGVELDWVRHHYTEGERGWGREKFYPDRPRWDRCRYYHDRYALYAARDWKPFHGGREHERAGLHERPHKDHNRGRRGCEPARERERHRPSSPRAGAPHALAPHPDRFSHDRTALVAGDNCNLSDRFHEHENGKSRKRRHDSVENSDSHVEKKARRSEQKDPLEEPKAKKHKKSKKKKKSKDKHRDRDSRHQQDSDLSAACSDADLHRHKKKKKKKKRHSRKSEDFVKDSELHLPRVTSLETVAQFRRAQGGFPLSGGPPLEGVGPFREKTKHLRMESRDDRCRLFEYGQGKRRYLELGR
Outline: (§1)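 Labelled DUBs from HEK293T lysate were NeutrAvidin-enriched, digested with LysC and trypsin, and run by diaPASEF LC-MS/MS. Before that, each 495 µg sample in Tris/CHAPS/IGEPAL buffer with protease inhibitors was treated in triplicate with fragment at 200 µM or vehicle for 3 h, then with Biotin-Ahx-Ub-VS at 0.5 µM final for 1 h. Values are average log2 ratios of fragment over vehicle by unpaired t-test, based on global-median-normalised Spectronaut label-free quantities from proteins with ≥2 unique peptides.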

USP46 = USP46 (UniProt P62068)
USP46, sequence (P62068 whole entry): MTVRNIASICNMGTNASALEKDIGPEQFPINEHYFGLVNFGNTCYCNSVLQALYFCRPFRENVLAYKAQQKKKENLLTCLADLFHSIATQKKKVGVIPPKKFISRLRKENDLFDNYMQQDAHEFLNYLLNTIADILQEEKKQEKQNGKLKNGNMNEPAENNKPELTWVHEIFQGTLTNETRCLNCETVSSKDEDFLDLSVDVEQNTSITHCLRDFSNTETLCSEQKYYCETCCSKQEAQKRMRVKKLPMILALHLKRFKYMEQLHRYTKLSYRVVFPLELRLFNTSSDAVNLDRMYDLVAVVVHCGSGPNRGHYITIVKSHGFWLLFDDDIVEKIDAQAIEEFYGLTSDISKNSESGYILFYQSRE
Outline: as §1

USP47 = molecular target: T2, USP47 (UniProt Q96K76)
T2 sequence (whole entry): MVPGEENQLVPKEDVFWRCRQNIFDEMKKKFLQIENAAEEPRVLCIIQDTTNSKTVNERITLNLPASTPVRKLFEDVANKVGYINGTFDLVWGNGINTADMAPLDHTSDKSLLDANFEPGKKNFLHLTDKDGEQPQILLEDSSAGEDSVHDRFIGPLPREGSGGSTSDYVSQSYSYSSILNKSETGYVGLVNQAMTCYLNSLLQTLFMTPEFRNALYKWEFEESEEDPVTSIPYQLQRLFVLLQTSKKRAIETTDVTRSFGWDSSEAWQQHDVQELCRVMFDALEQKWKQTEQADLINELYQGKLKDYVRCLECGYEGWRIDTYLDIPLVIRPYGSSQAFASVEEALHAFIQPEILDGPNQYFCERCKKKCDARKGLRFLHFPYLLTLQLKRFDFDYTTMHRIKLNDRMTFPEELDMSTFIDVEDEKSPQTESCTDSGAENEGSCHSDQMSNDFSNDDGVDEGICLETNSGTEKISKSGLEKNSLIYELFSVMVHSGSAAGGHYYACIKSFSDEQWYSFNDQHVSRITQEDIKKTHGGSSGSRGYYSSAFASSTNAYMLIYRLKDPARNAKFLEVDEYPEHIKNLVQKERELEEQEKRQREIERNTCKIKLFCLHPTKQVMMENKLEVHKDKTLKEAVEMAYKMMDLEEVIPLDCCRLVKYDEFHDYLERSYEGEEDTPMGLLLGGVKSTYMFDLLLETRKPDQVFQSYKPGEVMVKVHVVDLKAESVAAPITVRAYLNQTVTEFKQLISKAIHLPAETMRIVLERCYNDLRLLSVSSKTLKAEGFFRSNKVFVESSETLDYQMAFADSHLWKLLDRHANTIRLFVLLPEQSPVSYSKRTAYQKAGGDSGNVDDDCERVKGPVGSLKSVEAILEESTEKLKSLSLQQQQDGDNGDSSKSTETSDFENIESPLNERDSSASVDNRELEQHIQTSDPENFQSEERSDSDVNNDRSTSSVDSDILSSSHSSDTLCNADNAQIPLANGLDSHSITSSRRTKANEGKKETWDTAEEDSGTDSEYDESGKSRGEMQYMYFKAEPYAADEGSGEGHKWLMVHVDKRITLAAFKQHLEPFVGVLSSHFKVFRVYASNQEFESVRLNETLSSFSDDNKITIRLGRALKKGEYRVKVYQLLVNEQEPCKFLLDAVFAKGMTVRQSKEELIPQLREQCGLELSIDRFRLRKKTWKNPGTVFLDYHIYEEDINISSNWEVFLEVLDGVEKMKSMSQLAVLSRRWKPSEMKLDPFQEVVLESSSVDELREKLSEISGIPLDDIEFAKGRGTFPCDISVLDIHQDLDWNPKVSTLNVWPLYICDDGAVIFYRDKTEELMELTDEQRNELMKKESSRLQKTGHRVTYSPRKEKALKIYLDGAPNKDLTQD
Outline: as §1

USP48 = molecular target: T3, USP48 (UniProt Q86UV5)
T3 sequence (whole entry): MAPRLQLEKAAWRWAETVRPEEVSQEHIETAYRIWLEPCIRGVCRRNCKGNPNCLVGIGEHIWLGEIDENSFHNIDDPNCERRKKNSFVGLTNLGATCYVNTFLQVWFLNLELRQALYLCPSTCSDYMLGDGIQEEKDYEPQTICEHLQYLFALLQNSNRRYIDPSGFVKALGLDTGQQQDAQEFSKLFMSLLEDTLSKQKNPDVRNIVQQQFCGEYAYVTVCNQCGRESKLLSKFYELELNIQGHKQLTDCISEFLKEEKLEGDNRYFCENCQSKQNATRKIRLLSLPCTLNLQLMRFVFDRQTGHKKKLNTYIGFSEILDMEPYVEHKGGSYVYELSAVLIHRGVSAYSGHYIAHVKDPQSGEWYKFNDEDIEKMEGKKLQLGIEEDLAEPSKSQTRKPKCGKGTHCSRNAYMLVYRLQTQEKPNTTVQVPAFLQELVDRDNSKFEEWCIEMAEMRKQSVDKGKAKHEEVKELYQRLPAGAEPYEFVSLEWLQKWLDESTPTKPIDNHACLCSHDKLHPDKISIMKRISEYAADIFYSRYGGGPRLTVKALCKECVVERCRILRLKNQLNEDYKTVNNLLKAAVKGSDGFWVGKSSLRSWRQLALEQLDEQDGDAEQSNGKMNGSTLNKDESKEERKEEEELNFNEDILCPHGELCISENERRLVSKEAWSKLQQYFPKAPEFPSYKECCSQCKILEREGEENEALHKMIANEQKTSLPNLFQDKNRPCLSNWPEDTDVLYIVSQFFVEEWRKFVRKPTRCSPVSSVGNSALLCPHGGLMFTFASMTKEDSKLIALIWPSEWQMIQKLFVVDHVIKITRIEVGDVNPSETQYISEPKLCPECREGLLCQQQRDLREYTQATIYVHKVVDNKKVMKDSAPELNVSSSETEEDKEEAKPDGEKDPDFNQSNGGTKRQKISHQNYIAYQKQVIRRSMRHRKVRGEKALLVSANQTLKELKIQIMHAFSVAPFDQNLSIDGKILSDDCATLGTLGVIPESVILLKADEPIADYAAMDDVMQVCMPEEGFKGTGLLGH
Outline: as §1

USP5 = molecular target: T4, USP5 (UniProt P45974)
T4 sequence (whole entry): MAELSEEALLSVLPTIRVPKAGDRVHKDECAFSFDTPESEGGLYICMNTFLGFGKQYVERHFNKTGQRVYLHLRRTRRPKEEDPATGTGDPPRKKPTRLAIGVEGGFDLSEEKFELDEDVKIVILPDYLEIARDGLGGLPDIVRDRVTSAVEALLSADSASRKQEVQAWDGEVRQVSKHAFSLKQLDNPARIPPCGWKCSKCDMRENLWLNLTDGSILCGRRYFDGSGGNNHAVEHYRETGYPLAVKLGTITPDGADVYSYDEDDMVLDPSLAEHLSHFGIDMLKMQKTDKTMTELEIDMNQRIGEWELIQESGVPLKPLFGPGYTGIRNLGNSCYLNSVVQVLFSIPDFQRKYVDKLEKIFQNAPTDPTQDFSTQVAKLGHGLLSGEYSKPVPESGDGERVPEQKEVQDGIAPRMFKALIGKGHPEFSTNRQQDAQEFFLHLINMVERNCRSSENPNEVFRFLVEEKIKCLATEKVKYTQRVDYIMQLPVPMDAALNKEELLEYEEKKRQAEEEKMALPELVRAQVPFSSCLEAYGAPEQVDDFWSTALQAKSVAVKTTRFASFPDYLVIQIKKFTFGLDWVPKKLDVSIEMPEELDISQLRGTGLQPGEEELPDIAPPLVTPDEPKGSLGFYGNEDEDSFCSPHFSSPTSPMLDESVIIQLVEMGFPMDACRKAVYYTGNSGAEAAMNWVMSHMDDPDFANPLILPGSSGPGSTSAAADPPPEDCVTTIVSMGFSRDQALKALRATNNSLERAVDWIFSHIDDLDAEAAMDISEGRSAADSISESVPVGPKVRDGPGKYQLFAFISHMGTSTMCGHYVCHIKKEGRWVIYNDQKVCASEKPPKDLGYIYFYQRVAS
Outline: as §1

USP54 = USP54 (UniProt Q70EL1)
Outline: as §1

USP7 = USP7 (UniProt Q93009)
USP7, sequence (Q93009 whole entry, looked up): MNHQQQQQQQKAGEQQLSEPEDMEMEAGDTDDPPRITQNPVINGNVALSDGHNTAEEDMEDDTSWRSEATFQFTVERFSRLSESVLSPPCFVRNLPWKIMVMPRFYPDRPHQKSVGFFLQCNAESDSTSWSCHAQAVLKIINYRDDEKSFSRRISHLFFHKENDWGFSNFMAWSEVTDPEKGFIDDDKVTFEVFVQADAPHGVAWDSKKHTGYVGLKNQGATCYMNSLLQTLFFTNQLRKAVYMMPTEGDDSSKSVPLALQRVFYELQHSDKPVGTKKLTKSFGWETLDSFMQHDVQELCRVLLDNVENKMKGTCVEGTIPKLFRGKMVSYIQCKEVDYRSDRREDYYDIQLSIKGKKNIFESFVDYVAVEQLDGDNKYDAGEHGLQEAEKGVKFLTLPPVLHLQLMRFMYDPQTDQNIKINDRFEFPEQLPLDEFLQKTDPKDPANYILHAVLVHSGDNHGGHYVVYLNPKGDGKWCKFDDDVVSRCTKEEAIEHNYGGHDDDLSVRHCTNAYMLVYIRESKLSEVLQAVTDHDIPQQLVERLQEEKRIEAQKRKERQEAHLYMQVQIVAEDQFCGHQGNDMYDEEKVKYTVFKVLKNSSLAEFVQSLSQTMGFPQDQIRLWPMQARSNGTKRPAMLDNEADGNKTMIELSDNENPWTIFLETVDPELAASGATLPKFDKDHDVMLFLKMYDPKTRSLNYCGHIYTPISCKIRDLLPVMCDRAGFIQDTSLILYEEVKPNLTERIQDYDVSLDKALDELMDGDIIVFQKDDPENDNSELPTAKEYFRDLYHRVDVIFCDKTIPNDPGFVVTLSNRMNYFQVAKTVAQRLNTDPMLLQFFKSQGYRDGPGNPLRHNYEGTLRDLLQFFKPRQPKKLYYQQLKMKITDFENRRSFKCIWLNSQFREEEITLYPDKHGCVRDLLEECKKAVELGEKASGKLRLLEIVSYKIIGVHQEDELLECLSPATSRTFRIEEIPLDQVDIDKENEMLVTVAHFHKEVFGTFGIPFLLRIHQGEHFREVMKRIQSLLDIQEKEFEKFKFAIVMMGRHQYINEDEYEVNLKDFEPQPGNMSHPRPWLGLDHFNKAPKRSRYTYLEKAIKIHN
Outline: as §1

USP8 = molecular target: T5, USP8 (UniProt P40818)
T5 sequence (whole entry): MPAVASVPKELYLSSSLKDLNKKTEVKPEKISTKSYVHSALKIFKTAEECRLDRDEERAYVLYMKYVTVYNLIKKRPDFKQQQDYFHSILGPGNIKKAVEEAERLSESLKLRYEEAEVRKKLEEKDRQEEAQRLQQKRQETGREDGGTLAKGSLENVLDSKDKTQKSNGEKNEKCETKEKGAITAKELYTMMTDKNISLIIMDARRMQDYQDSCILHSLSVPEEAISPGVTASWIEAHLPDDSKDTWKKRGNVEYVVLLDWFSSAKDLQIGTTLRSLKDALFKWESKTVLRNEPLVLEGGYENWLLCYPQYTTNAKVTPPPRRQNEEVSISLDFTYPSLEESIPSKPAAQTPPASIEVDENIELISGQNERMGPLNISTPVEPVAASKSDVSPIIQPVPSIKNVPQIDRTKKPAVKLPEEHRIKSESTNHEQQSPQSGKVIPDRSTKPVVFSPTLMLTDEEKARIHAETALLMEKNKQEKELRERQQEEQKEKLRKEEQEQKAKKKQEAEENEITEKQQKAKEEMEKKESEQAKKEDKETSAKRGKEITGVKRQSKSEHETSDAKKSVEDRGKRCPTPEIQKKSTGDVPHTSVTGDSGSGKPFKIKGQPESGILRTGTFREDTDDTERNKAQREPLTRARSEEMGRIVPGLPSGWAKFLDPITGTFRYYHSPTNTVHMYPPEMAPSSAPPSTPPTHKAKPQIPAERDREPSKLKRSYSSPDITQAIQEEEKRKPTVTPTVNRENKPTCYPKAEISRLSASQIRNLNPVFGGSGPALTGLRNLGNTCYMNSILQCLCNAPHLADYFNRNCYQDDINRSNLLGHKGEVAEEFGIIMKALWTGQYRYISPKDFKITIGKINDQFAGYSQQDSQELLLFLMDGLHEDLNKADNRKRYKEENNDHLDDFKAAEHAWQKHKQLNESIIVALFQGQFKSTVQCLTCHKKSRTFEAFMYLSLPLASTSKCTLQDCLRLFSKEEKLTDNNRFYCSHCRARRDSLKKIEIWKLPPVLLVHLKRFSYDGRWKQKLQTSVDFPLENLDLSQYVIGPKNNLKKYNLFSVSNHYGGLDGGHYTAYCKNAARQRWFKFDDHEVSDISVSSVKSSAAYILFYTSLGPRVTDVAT
Outline: as §1

USP9X = USP9X (UniProt Q93008)
USP9X, sequence (Q93008 whole entry): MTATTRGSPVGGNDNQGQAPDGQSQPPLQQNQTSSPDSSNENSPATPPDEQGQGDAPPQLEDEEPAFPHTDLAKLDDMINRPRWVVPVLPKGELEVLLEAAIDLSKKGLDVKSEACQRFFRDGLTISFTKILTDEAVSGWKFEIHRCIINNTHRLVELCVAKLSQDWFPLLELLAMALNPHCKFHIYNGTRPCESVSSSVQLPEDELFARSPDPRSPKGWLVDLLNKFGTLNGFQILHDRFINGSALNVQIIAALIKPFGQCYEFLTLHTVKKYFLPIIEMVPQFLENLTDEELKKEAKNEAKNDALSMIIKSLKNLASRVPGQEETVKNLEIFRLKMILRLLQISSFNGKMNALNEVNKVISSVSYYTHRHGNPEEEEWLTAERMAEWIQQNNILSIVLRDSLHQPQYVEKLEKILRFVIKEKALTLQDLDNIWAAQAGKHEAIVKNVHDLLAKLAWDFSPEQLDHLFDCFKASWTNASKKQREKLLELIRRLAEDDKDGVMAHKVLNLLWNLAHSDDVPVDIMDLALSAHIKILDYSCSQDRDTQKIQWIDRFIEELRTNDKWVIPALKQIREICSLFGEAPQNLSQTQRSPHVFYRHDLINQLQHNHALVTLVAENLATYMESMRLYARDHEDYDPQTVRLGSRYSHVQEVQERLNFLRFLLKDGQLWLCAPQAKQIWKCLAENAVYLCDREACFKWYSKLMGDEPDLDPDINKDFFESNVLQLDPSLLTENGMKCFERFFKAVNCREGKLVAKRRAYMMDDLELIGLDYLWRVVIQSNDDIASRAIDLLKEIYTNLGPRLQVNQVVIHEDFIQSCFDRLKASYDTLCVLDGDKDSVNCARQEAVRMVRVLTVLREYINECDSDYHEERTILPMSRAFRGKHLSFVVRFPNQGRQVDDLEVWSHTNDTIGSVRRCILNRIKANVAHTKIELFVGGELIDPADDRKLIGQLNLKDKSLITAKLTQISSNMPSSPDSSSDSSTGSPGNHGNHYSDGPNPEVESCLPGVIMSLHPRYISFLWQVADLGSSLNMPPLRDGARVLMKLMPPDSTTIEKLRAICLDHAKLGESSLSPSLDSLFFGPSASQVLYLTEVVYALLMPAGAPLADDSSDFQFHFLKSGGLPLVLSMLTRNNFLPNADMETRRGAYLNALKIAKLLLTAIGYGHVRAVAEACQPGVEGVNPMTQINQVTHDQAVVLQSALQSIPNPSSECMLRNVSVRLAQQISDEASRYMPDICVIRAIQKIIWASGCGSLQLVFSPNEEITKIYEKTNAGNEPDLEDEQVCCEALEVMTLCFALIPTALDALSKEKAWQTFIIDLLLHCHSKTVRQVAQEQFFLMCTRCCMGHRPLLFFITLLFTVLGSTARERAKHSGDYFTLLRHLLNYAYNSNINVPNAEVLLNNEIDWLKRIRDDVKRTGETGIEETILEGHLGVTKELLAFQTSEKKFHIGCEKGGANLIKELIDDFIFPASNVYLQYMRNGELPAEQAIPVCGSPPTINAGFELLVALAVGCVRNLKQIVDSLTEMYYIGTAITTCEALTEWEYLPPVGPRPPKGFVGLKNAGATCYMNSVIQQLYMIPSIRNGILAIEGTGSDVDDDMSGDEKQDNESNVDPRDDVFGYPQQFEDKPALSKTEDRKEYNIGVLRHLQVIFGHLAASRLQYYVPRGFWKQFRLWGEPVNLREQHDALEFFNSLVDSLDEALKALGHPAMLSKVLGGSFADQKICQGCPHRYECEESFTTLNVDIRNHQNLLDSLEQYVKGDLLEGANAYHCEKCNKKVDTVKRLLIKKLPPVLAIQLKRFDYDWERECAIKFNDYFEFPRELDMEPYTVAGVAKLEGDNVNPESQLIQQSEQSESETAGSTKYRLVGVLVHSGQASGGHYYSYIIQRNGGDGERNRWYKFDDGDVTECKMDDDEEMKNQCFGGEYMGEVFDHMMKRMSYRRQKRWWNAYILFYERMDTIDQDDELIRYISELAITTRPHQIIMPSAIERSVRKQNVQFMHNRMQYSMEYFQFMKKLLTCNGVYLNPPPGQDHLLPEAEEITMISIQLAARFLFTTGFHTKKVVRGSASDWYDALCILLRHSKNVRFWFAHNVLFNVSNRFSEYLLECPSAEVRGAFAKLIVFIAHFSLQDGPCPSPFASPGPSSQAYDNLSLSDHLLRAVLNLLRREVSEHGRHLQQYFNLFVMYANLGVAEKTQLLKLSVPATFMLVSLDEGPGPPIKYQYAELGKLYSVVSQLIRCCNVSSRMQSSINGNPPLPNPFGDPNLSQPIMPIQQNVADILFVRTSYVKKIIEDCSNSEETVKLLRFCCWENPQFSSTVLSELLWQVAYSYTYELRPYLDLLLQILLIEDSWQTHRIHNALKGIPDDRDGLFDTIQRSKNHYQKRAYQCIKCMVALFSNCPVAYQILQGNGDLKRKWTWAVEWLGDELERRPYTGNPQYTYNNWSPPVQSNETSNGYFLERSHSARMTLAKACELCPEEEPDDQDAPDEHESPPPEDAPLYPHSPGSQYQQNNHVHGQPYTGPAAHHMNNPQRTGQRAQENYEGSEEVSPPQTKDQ
Outline: as §1

UniProt O00487 = molecular target: UniProt O00487
UniProt O00487, sequence (O00487 whole entry): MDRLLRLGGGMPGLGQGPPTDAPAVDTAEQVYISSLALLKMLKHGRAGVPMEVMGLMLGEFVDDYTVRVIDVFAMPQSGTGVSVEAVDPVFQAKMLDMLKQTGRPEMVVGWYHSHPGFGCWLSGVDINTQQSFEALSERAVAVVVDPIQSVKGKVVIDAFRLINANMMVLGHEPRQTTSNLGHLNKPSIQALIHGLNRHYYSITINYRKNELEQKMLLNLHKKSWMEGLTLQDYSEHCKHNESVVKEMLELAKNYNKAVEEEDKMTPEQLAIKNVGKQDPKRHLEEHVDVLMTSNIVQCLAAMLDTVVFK
Outline: as §1

SMILES	log2 ratio of Biotin-Ahx-Ub-VS probe labelling (USP42)	log2 ratio of Biotin-Ahx-Ub-VS probe labelling (USP46)	log2 ratio of Biotin-Ahx-Ub-VS probe labelling (USP47)	log2 ratio of Biotin-Ahx-Ub-VS probe labelling (USP48)	log2 ratio of Biotin-Ahx-Ub-VS probe labelling (USP5)	log2 ratio of Biotin-Ahx-Ub-VS probe labelling (USP54)	log2 ratio of Biotin-Ahx-Ub-VS probe labelling (USP7)	log2 ratio of Biotin-Ahx-Ub-VS probe labelling (USP8)	log2 ratio of Biotin-Ahx-Ub-VS probe labelling (USP9X)	log2 ratio of Biotin-Ahx-Ub-VS probe labelling (UniProt O00487)
NC(=O)C(Cc1ccccc1)NC(=O)CCl (stereo not given)	-0.119	0.0497	-0.239	-0.238	0.0132	0.357	-0.174	-0.047	-0.099	-0.162
O=C(CCl)N1CCC(C(=O)N2CCCC2)CC1	-0.161	0.0393	-0.0567	0.126	-0.266	-0.159	-0.543	-0.0342	-0.0236	-0.108
O=C(CCl)N1CC=C(c2c[nH]c3ccccc23)CC1	0.0977	-1.44 (active)	0.0399	-0.728	-0.577	0.155	-1.53 (active)	-0.785	-0.82	-0.0429
